# In PubChem BioAssay (NCATS):
# Records with an inconclusive call do not appear. Where a call stands in place of a potency, no number is given. The source made the active and inactive calls. Unless noted, calls come from the whole dose curve; as a rule, active = well fitted curve in the direction sought with a large enough effect; inconclusive = small, poorly fitted or top-dose-only effect, or another doubt; inactive = no such curve, though single readings can be large; an effect the other way counts as inactive or inconclusive.
# Experiments:
# [1] = Primary qHTS for inhibitors of nuclear receptor binding SET domain protein 2 (NSD2) in an RCH-ACV wild type WT cells (2C) (AID 1645877); note: nearly all actives have a fitted effect of over 70% in size; note: potency is the fitted concentration of half-maximal effect
# [2] = target: Glutathione peroxidase 1 (Homo sapiens) (UniProt P07203); assay: Primary qHTS Assay for Inhibitors of Recombinant Selenoprotein Glutathione Peroxidase 1 (GPX1) (AID 1845191); note: nearly all actives have a fitted effect of over 65% in size
# Method in brief: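 GPX1 10 nM, GR 100 nM, GSH 1 mM, NADPH 0.5 mM, CHP 0.5 mM (final). 30-min cpd preincubation, RT. Ex340/Em450 read t=0, t=15 min.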
# [3] = target: Phospholipid hydroperoxide glutathione peroxidase GPX4 (Homo sapiens) (UniProt P36969); assay: Primary qHTS Assay for Inhibitors of Recombinant Selenoprotein Glutathione Peroxidase 4 (GPX4) (AID 1845192); note: nearly all actives have a fitted effect of over 65% in size
# Method in brief: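 qHTS, GR-coupled: GPX4 200 nM + cpd 30 min RT → GSH 1 mM, NADPH 0.5 mM, GR 100 nM → CHP 0.5 mM start; fluor 340/450 at t0 and t15 min; no-enzyme wells as control.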
# [4] = NCATS anti-infectives library activity on HEK293 viability as a counter-qHTS vs the C. elegans viability qHTS (AID 1745854)
# Method in brief: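 CellTiter-Glo luminescence, read on a CCD imager, scored viability of HEK293 cells after 24 hr compound exposure at 37C. Library tested in several concentrations, 1:5 steps, up to 41.7 uM; digitonin served as control.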
# [5] = target: Catechol O-methyltransferase (Homo sapiens) (UniProt P21964); assay: Confirmatory Screen for Target Class Profiling of Small Molecule Inhibitors of Methyltransferases (AID 1745852; calls by dose curve); conditions: MTase-Glo luminescence, SAH detection, recombinant enzyme; measured here: COMT max response; stronger effect = lower value
# [6] = target: Guanidinoacetate N-methyltransferase (Homo sapiens) (UniProt Q14353); assay: as above; conditions: MTase-Glo luminescence, SAH detection, recombinant enzyme; activity change, negative = inhibition: at 57.3 µM (top of the series) unless noted
# [7] = target: Nicotinamide N-methyltransferase (Homo sapiens) (UniProt P40261); assay: as above; conditions: MTase-Glo luminescence, SAH detection, recombinant enzyme; measured here: NNMT max response; stronger effect = lower value
# [8] = target: Phenylethanolamine N-methyltransferase (Homo sapiens) (UniProt P11086); assay: as above; conditions: MTase-Glo luminescence, SAH detection, recombinant enzyme; measured here: PNMT max response; stronger effect = lower value
# Sequence of Phenylethanolamine N-methyltransferase (Homo sapiens) (P11086 whole entry, looked up): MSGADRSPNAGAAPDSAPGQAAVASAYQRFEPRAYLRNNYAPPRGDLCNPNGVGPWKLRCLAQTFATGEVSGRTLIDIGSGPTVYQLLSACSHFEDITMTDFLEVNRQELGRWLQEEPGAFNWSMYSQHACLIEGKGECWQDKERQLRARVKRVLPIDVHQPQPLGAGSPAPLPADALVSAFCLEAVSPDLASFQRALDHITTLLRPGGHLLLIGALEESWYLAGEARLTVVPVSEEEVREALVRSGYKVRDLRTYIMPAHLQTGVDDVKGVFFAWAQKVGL
# Sequence of Phospholipid hydroperoxide glutathione peroxidase GPX4 (Homo sapiens) (P36969 whole entry, looked up): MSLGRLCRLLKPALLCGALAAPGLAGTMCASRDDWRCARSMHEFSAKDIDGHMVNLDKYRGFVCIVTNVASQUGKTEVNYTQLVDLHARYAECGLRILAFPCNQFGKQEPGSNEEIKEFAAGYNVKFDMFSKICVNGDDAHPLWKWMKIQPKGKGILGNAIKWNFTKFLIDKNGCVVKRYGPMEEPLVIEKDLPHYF
# Sequence of Glutathione peroxidase 1 (Homo sapiens) (P07203 whole entry, looked up): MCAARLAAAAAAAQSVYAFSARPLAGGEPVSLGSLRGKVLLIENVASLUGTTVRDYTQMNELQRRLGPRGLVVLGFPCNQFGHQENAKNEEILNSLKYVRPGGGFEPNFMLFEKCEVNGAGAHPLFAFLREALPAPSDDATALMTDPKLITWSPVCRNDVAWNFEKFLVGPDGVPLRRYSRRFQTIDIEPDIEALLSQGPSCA
# Sequence of Catechol O-methyltransferase (Homo sapiens) (P21964 whole entry, looked up): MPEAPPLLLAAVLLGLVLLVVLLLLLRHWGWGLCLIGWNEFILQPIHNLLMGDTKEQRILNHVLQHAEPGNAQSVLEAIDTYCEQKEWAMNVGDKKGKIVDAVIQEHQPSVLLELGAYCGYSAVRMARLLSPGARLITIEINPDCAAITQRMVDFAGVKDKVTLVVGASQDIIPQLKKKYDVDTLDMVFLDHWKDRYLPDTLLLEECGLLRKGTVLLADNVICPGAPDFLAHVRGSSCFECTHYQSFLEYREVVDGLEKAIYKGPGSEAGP
# Sequence of Nicotinamide N-methyltransferase (Homo sapiens) (P40261 whole entry, looked up): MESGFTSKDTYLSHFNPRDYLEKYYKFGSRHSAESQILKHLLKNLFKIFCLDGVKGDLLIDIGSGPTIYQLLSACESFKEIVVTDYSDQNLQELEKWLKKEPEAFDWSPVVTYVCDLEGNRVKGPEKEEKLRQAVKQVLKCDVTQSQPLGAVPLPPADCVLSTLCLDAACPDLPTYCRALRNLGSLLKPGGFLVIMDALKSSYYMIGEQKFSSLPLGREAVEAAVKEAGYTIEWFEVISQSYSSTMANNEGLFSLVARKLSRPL
compound,measurement,setting,value
C[C@]12CC[C@H]3[C@@H]([C@H](O)CC4=CC(=O)CC[C@@]43C)[C@@H]1CC[C@@H]2O,Potency,[1],inactive
same,Potency,[2],inactive
same,Potency,[3],inactive
C1=C2CCCN[C@H]2[C@@H]2C[C@H]1[C@H]1CCCCN1C2,Potency,[1],inactive
same,outcome,[4],inactive
same,Potency,[2],inactive
same,Potency,[3],inactive
N#C/C(=C/c1ccc(O)c(O)c1)C(N)=S,Potency,[1],9.2 µM (active)
same,activity,[5],52.2%
same,"activity change, negative = inhibition",[6],-6.16%
same,activity,[7],-5.97%
same,activity,[8],1.47%
same,Potency,[3],inactive
C[C@]12CC[C@H]3[C@@H](CC[C@@]45O[C@@H]4C(O)=C(C#N)C[C@]35C)[C@@H]1CC[C@@H]2O,Potency,[1],13.2 µM (active)
same,Potency,[2],inactive
same,Potency,[3],inactive
CC(CCc1ccc(O)cc1)O[C@@H]1O[C@H](CO[C@H]2OC[C@](O)(CO)[C@H]2O)[C@@H](O)[C@H](O)[C@H]1O (some centres undefined),Potency,[1],inactive
same,Potency,[2],inactive
same,Potency,[3],inactive
COc1cc2c(cc1OC)[C@@]13CCN4CC5=CCO[C@H]6CC(=O)N2[C@H]1[C@H]6[C@H]5C[C@H]43,Potency,[1],inactive
same,Potency,[2],inactive
same,Potency,[3],inactive
CN1CCCC1CCOC(c1cc2nccc(C(=O)O)c2[nH]1)c1ccccc1Cl (centres undefined),Potency,[1],inactive
same,outcome,[4],inactive
same,Potency,[2],inactive
same,Potency,[3],inactive
COC1C(O)C(C)OC(OC2C(CO)O[C@@H](O[C@@H]3CC4CCC5C(CC[C@]6(C)[C@@H](C7=CC(=O)OC7)CC[C@]56O)[C@@]4(C)[C@H](O)C3)C(O)C2O)C1O (some centres undefined),Potency,[1],0.483 µM (active)
same,Potency,[2],inactive
same,Potency,[3],inactive
C=C[C@H]1[C@H](O[C@@H]2O[C@H](CO)[C@@H](O)[C@H](O)[C@H]2O)OC=C2C(=O)OCC[C@H]21,Potency,[1],inactive
same,Potency,[2],inactive
same,Potency,[3],inactive
C[C@@]1(C(=O)O)CC[C@]2(C)CC[C@]3(C)C4=CC(=O)c5cc(O)c(O)cc5[C@]4(C)CC[C@@]3(C)[C@@H]2C1,Potency,[1],inactive
same,Potency,[2],inactive
same,Potency,[3],inactive
CN[C@H]1[C@H](O)[C@H](O[C@@H]2[C@@H](O)[C@H](O[C@H]3O[C@H]([C@H](C)O)[C@@H](O)[C@H](O)[C@H]3N)[C@@H](N)C[C@H]2N)OC[C@@]1(C)O,Potency,[1],inactive
same,Potency,[2],inactive
same,Potency,[3],inactive
Clc1ccc(OCC2=NCCN2)cc1Cl,Potency,[1],inactive
same,Potency,[2],inactive
same,Potency,[3],inactive
CC(C)[C@@H](CN1CC[C@@](C)(c2cccc(O)c2)[C@@H](C)C1)NC(=O)[C@H]1Cc2ccc(O)cc2CN1,Potency,[1],14.5 µM (active)
same,Potency,[2],inactive
same,Potency,[3],inactive
